# From PubChem BioAssay
# Calls of active or inactive are those of the source.
# How the values were obtained:
# [1] = molecular target: Albumin (Bos taurus) (UniProt P02769); assay: bovine serum albumin binders on microarray, profiling panel, artefact control for SMM control protein annotation, biochemical, small-molecule microarray, Alexa647 label, 635/667 nm fluorescence (AID 1118); settings: BSA-A647 binding, fluorescence 635 nm, higher = more signal;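 note: score merges 667 nm emission intensity and signal-to-noise per printed compound spot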
# Chain of Albumin (Bos taurus) (P02769 whole entry, looked up): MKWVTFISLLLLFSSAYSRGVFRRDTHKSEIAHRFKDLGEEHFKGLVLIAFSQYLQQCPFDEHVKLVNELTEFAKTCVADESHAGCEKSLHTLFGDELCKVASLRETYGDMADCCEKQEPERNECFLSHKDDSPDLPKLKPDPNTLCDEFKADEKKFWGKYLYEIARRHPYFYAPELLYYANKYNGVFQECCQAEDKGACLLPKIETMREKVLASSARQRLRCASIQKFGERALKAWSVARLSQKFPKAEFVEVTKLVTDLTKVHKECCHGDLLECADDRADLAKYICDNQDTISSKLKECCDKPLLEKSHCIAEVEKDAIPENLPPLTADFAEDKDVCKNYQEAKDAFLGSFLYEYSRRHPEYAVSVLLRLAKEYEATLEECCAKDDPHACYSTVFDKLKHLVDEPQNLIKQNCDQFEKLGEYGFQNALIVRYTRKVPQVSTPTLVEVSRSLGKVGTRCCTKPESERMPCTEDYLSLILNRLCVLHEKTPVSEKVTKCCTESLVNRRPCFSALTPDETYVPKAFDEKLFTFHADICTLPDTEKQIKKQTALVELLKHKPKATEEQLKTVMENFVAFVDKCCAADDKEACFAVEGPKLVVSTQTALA
# [2] = small-molecule microarray binders of probe aXIP, primary screen, biochemical, NeuroSMM set, 635/667 nm fluorescence (AID 1119); settings: higher = more signal, called active from +8 up or from −8 down;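 note: probe is the protein aXip251-270 applied at 1 µg/mL to compound-printed slides; binding of probe to printed compounds measured as 667 nm fluorescence plus signal to noise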
# [3] = small-molecule binders of probe aNOTCH3, primary screen, biochemical, small-molecule microarray, 635/667 nm fluorescence (AID 1120); settings: higher = more signal;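 note: probe is a biotin-tagged antibody raised against NOTCH3 rather than NOTCH3 protein; score merges spot fluorescence near 667 nm with spot signal to noise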
# [4] = small-molecule binders of probe aNOTCH2, primary screen, biochemical, small-molecule microarray, 635/667 nm fluorescence (AID 1121); settings: higher = more signal;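 note: score merges feature fluorescence read at 667 nm with its signal to noise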
# [5] = molecular target: Carbonic anhydrase 2 (Homo sapiens) (UniProt P00918); assay: CAII small-molecule binders, profiling panel, biochemical, small-molecule microarray, Alexa647-labelled CAII (AID 1122); settings: CAII-A647 binding fluorescence, higher = more signal
# [6] = COS7 lysate on small-molecule microarray, probe aHis, 635 nm (AID 1123); settings: COS7 cell lysate, fluorescence, higher = more signal;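 note: z-score combines 667nm fluorescence intensity with signal-to-noise per printed compound spot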
# [7] = compound binding in COS7 lysate, probe aLAP1, primary screen, cell lysate, small-molecule microarray (AID 1124); settings: probe aLAP1, fluorescence, higher = more signal;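 note: lysate comes from COS7 cells expressing LAP1 and is applied at 0.3 µg/mL; score merges spot fluorescence near 667 nm with signal-to-noise over triplicate slides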
# [8] = tested on: Sam68 (KHDRBS1); assay: Sam68 small-molecule binders, primary screen, biochemical, small-molecule microarray, 635 nm fluorescence (AID 1125); settings: small-molecule microarray binding, higher = more signal;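 note: score merges 667 nm channel intensity with signal to noise over triplicate slides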
# [9] = tested on: Chordin-like protein 2 (CHRDL2); assay: CHRDL2 small-molecule binders, primary screen, biochemical, small-molecule microarray, 635 nm fluorescence (AID 1126); settings: small-molecule microarray binding, fluorescence 635 nm; higher = more signal;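 note: printed compound slides probed with Chrdl2 protein at 4 µg/mL for 1 h at 4 C; score merges 667 nm emission intensity with signal to noise over three replicate slides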
# [10] = molecular target: Concanavalin-A (Canavalia ensiformis) (UniProt P02866); assay: ConA small-molecule binders, primary screen, artefact control for SMM control protein annotation, biochemical, small-molecule microarray, Alexa647 label, 635 nm (AID 1127); settings: ConA-A647 binding fluorescence, higher = more signal;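 note: z combines 667 nm emission intensity with signal-to-noise across three replicate slides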
# Chain of Concanavalin-A (Canavalia ensiformis) (P02866 whole entry, looked up): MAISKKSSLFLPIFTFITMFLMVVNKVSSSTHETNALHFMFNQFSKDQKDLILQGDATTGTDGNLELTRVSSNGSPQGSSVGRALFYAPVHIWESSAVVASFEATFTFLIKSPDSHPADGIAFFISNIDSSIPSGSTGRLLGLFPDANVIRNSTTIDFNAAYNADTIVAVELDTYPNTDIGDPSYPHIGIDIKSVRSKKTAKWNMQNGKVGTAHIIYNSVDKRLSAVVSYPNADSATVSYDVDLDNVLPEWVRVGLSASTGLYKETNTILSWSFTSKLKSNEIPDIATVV
# [11] = anti-His antibody binders, primary screen, artefact control for SMM control protein annotation, biochemical, small-molecule microarray, 635 nm fluorescence (AID 1128); settings: anti-His Alexa647 antibody binding, higher = more signal;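 note: score merges feature fluorescence with signal-to-noise for each printed compound spot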
# [12] = tested on: Human papillomavirus type 1a E7 protein (residues 1-88); assay: HPV1a E7 small-molecule binders, primary screen, biochemical, small-molecule microarray, residues 1-88, 635 nm (AID 1129); settings: small-molecule microarray binding, fluorescence 635 nm; higher = more signal
# [13] = molecular target: Focal adhesion kinase 1 (Homo sapiens) (UniProt Q05397); assay: small-molecule microarray binders of FAK, primary screen, biochemical, 635/667 nm fluorescence, BSA, DTT (AID 1130); settings: PTK2 binding, 635 nm fluorescence, higher = more signal;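 note: composite of spot emission at 667 nm and signal to noise over triplicate slides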
# Chain of Focal adhesion kinase 1 (Homo sapiens) (Q05397 whole entry, looked up): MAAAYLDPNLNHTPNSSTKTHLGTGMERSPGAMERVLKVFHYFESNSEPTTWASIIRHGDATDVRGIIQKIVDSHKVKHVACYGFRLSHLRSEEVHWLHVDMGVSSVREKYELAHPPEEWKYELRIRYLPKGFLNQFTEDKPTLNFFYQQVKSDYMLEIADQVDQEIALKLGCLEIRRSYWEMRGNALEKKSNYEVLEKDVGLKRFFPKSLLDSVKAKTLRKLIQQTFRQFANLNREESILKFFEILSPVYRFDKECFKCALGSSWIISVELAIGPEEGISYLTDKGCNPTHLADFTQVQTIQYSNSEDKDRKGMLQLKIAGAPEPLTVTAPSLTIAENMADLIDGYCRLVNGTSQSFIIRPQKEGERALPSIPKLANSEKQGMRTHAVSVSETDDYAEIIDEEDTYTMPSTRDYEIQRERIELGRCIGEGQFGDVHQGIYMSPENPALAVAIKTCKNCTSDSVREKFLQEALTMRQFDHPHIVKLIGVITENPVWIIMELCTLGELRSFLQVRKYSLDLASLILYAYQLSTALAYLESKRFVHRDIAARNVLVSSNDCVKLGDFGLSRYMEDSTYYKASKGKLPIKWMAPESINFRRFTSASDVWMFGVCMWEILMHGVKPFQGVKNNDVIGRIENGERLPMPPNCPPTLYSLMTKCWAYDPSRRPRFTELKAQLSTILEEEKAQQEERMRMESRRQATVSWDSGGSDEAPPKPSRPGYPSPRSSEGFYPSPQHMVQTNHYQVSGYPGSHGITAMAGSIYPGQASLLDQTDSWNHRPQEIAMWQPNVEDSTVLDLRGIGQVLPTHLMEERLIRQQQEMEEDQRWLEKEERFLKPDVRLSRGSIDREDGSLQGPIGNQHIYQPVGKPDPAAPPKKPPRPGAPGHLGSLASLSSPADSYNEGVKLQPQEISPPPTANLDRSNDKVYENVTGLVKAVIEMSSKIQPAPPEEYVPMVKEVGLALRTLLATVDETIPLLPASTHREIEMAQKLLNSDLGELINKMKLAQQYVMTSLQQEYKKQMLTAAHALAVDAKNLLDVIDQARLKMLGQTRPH
# [14] = tested on: Fibrinogen (Alexa647-labelled); assay: fibrinogen binders on compound microarrays, profiling panel, artefact control for SMM control-protein annotation, biochemical, small-molecule microarray, 635/667 nm fluorescence (AID 1131); settings: fibrinogen-A647 binding fluorescence, higher = more signal;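 note: z-score merges 667 nm fluorescence with per-spot signal-to-noise over triplicate slides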
# [15] = molecular target: Follistatin (Homo sapiens) (UniProt P19883); assay: follistatin binders on small-molecule microarrays, primary screen, biochemical, small-molecule microarray, 635/667 nm fluorescence (AID 1132); settings: FST binding, 635 nm fluorescence, higher = more signal
# Chain of Follistatin (Homo sapiens) (P19883 whole entry, looked up): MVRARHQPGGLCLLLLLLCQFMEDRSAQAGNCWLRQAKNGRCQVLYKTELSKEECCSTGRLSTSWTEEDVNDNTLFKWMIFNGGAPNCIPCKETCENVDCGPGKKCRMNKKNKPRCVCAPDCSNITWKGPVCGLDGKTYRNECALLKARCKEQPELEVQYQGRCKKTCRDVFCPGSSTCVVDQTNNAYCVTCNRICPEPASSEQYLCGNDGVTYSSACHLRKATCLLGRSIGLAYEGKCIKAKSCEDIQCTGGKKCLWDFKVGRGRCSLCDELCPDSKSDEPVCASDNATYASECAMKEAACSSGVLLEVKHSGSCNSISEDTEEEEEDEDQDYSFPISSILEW
# [16] = molecular target: Fibroblast growth factor 2 (Homo sapiens) (UniProt P09038); assay: FGF2 binders on small-molecule microarrays, primary screen, biochemical, small-molecule microarray, 635/667 nm fluorescence (AID 1133); settings: small-molecule microarray binding, FGF2, fluorescence 635/667; higher = more signal
# Chain of Fibroblast growth factor 2 (Homo sapiens) (P09038 whole entry, looked up): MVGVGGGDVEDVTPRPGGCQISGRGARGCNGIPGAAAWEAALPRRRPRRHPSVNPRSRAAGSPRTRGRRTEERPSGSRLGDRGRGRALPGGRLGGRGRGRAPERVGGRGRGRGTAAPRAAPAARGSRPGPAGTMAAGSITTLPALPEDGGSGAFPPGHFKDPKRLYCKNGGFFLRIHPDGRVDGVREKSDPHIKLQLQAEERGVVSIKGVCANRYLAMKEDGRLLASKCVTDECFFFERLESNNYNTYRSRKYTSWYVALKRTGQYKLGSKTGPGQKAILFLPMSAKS
# [17] = mitochondrial membrane potential change in A549 cells, profiling panel, cell-based, JC-1 fluorescence, basal, 24 h, 100 nL (AID 1138); settings: higher = more signal;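 note: A549 lung adenocarcinoma cells under basal conditions with no added stimulus; test concentration not given here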
# [18] = tested on: Lefty1; assay: Lefty1 binders on small-molecule microarrays, primary screen, biochemical, small-molecule microarray, 635/667 nm fluorescence (AID 1139); settings: small-molecule microarray binding, fluorescence 635/667; higher = more signal
# [19] = tested on: wheat germ agglutinin (Triticum aestivum), Alexa647-labelled; assay: wheat germ agglutinin binders on compound microarrays, profiling panel, artefact control for SMM control-protein annotation, biochemical, small-molecule microarray, 635/667 nm fluorescence (AID 1140); settings: WGA-A647 binding, 635 nm fluorescence, higher = more signal;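 note: score merges 667 nm feature emission with signal to noise over triplicate slides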
# [20] = molecular target: Luciferin 4-monooxygenase (Photinus pyralis) (UniProt P08659); assay: firefly luciferase enzyme inhibitors, primary screen, biochemical, luminescence, purified enzyme, 2006 set (AID 1141); settings: SteadyGlo luminescence, 30 min, higher = more signal, called active from +8 up or from −8 down;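 note: cell-free assay with purified firefly luciferase at 100 ng per well in PBS; test concentration not given here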
# Chain of Luciferin 4-monooxygenase (Photinus pyralis) (P08659 whole entry, looked up): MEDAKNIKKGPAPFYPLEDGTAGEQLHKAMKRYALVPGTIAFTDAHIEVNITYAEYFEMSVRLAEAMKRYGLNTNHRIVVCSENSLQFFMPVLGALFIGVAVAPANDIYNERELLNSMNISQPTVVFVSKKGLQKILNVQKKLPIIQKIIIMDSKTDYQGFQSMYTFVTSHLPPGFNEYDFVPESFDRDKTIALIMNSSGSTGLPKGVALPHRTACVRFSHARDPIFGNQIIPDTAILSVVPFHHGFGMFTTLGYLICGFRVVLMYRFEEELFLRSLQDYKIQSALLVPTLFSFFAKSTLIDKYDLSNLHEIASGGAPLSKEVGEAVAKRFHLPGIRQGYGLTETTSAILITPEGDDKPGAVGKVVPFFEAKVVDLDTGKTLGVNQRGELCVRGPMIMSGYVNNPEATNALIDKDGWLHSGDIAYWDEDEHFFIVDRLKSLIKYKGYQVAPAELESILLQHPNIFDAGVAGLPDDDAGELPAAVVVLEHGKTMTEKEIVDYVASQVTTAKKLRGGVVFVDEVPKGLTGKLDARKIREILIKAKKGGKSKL
SMILES,composite z-score [1],composite Z-score [2],composite z-score [3],composite z-score [4],composite z-score [5],composite z-score [6],composite z-score [7],composite z-score [8],composite z-score [9],composite z-score [10],composite z-score [11],composite z-score [12],composite z-score [13],composite z-score [14],composite z-score [15],composite z-score [16],z-score [17],composite z-score [18],composite z-score [19],z-score [20]
COC(=O)[C@@]1(Cc2ccc(F)cc2)[C@H]2c3cc(C(=O)N4CCCC4)n(Cc4cccc5ccccc45)c3C[C@H]2CN1C(=O)c1ccccc1,1.08,-0.421 (inactive),0.535,0.173,0.533,3.22,0.513,1.07,-0.411,0.405,1.98,1.28,2.08,0.83,0.0834,-0.426,0.917,-0.0668,1.06,0.943 (inactive)
CCOC(=O)[C@H]1C[C@H]2O[C@@]23C[C@H]1C(=O)N1CCCC1[C@@H]3O[Si](C)(C)C(C)(C)C (stereo not given in full),-0.505,0.545 (inactive),0.0203,-0.102,-0.123,0.178,-0.244,-0.445,-0.694,-1.61,-0.288,-0.311,-0.349,-0.466,-0.068,-0.0656,-0.341,0.225,-0.339,0.261 (inactive)
COC(=O)C(CC#Cc1ccc2c(c1)[C@]1(C(=O)N2)[C@H](C(=O)NC[C@H](O)c2ccccc2)[C@H]2C(=O)O[C@H](c3ccccc3)[C@H](c3ccccc3)N2[C@@H]1c1ccc(OCCO)cc1)C(=O)OC,0.516,2.12 (inactive),1.4,0.146,0.556,2.94,0.811,1.27,0.75,1.02,1.5,1.21,0.538,0.957,1.25,0.937,-1.32,1.69,1.21,-1.83 (inactive)
COC(=O)[C@@]1(Cc2ccccc2)[C@H]2c3cc(C(=O)N4CCCC4)n(C)c3C[C@H]2CN1C(=O)c1ccccc1,1.06,0.363 (inactive),0.347,-0.138,0.912,2.35,0.711,-0.0981,-1.18,1.07,1.95,0.762,1.73,1.03,0.725,-0.915,0.244,-0.0781,1.06,0.271 (inactive)
CCN(CC)c1ccc(N2CC=CC34O[C@@H]5/C=C\CCCOC(=O)C5[C@H]3C(=O)N(C(CO)C(C)C)[C@@H]4C2=O)cc1 (stereo not given in full),-1.18,0.0855 (inactive),-0.165,-0.123,0.827,-0.21,-0.32,-0.384,-0.684,-0.467,1.02,-1.04,0.409,-1.1,-0.45,-0.593,0.8,-0.217,-0.615,-0.557 (inactive)
O=C1OCC=C[C@H]2OC34C=CCN(c5ccc(Cl)cc5)C(=O)[C@H]3N(CCCCCCO)C(=O)[C@@H]4[C@@H]12 (stereo not given in full),-0.95,0.276 (inactive),-0.226,-0.148,0.978,0.568,0.688,-1.02,-1.03,-1.59,1.41,-0.777,-0.209,-2.01,-1.57,-0.705,1.82,-1.09,-0.892,-0.71 (inactive)
CCOC(=O)C[C@H]1[C@H](OC(=O)c2ccc(-c3ccccc3)cc2)[C@@H](NC(=O)c2ccc3ccccc3c2)c2cc(OCCCO)ccc2N1C(=O)Cc1ccc(OC)cc1,0.605,-0.608 (inactive),-0.063,-0.11,-0.0752,0.484,0.188,0.41,-0.887,-0.101,-0.034,0.401,0.463,0.536,-0.187,-0.0546,-0.0901,-0.154,-0.006,1.13 (inactive)
CC=CC(O)C1C=CC2C(=O)N(c3ccccc3)C(=O)C2N1Nc1ccc(C(C)C)cc1 (stereo not given),0.98,0.609 (inactive),0.271,0.0751,0.641,3.26,0.3,1.3,0.0045,1.11,0.585,1.2,0.777,0.831,1.12,0.133,-0.723,0.0518,1.32,-0.959 (inactive)
COc1cc2c(cc1OC)CN(C(=O)[C@@H]1[C@H]3C(=O)O[C@H](c4ccccc4)[C@H](c4ccccc4)N3[C@H](c3ccccc3OCCO)[C@@]13C(=O)Nc1ccc(C#CCNC(N)=O)cc13)CC2,0.301,0.545 (inactive),0.37,-0.0251,0.377,2.65,1.15,1.31,0.981,1.11,1.62,0.923,1.33,0.933,0.741,0.748,-0.864,0.768,0.856,-1.64 (inactive)
